Laboratory results published in PubChem BioAssay AID1159580 (chemical genetic matrix, 2015).
The whole screen tested about 5,500 compounds, of which about 2,000 (36%) were called active. Roughly 18% stayed inconclusive and do not appear here. No stated cut-off is given here; in the data, active means normalized growth mostly below about 0.91 (no sharp cut-off); inconclusive means no clear call, values can overlap the other calls; inactive means mostly above about 0.92. The list shows a part of the results.

Experiment: chemical genetic growth profiling, strain panel (AID 1159580);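 further: tested at 20 µM; growth read once vehicle control cultures reached saturation at 30 °C; 1 = growth at the plate median or of vehicle wells; lower values mean less growth of the strain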
Conditions: growth OD

Measured: normalized growth

C=C1CCC2C(CC2(C)C)C(=C)CC/C1=N\O (centres undefined)
active: S. cerevisiae deletion strains, locus YKL009W, strain mrt4, hits give low values 0.879 | S. cerevisiae deletion strains, locus YKR001C, strain vps1, hits give low values 0.703 | S. cerevisiae deletion strains, locus YLR039C, strain RIC1, hits give low values 0.441 | S. cerevisiae deletion strains, locus YLR262C, strain YPT6, hits give low values 0.393 | S. cerevisiae deletion strains, locus YLR342W, strain FKS1 (second series), hits give low values 0.694 | S. cerevisiae deletion strains, locus YML032C, strain rad52, hits give low values 0.89 | S. cerevisiae deletion strains, locus YMR307W, strain GAS1, hits give low values 0.423 | S. cerevisiae deletion strains, locus YNL298W, strain CLA4, hits give low values 0.878 | S. cerevisiae deletion strains, locus YNL307C, strain MCK1, hits give low values 0.683 | S. cerevisiae deletion strains, locus YOR184W, strain ser1, hits give low values 0.697
inactive: S. cerevisiae deletion strains, locus YJL187C, strain SWE1, hits give low values 1.01 | S. cerevisiae deletion strains, locus YJR043C, strain POL32, hits give low values 0.905 | S. cerevisiae deletion strains, locus YJR075W, strain HOC1, hits give low values 0.894 | S. cerevisiae deletion strains, locus YKL068W, hits give low values 0.996 | S. cerevisiae deletion strains, locus YKL085W, strain MDH1 (second series), hits give low values 0.972 | S. cerevisiae deletion strains, locus YKL085W, strain MDH1, hits give low values 0.972 | S. cerevisiae deletion strains, locus YKL160W, strain elf1, hits give low values 1 | S. cerevisiae deletion strains, locus YKL190W, strain CNB1, hits give low values 1.01 | S. cerevisiae deletion strains, locus YKR026C, strain gcn3, hits give low values 0.998 | S. cerevisiae deletion strains, locus YKR091W, strain srl3, hits give low values 0.995 | S. cerevisiae deletion strains, locus YLL001W, strain dnm1, hits give low values 1.01 | S. cerevisiae deletion strains, locus YLL026W, hits give low values 0.999 | S. cerevisiae deletion strains, locus YLL041C, strain sdh2, hits give low values 0.994 | S. cerevisiae deletion strains, locus YLR027C, strain aat2, hits give low values 1 | S. cerevisiae deletion strains, locus YLR058C, strain SHM2, hits give low values 1.01 | S. cerevisiae deletion strains, locus YLR102C, strain apc9, hits give low values 1.01 | S. cerevisiae deletion strains, locus YLR221C, strain rsa3, hits give low values 0.983 | S. cerevisiae deletion strains, locus YLR258W, strain gsy2, hits give low values 1.01 | S. cerevisiae deletion strains, locus YLR262C, strain YPT6 (second series), hits give low values 0.966 | S. cerevisiae deletion strains, locus YLR268W, strain sec22, hits give low values 0.936 | S. cerevisiae deletion strains, locus YLR320W, strain mms22, hits give low values 0.984 | S. cerevisiae deletion strains, locus YLR330W, strain CHS5, hits give low values 1.01 | S. cerevisiae deletion strains, locus YLR342W, strain FKS1, hits give low values 1.01 | S. cerevisiae deletion strains, locus YLR357W, strain rsc2, hits give low values 1.03 | S. cerevisiae deletion strains, locus YLR370C, strain arc18, hits give low values 0.996 | S. cerevisiae deletion strains, locus YLR371W, strain rom2, hits give low values 0.994 | S. cerevisiae deletion strains, locus YLR384C, strain iki3, hits give low values 0.992 | S. cerevisiae deletion strains, locus YLR418C, strain cdc73, hits give low values 0.847 | S. cerevisiae deletion strains, locus YML016C, strain PPZ1, hits give low values 0.999 | S. cerevisiae deletion strains, locus YML120C, strain ndi1, hits give low values 1.01 | S. cerevisiae deletion strains, locus YML124C, strain tub3, hits give low values 0.99 | S. cerevisiae deletion strains, locus YMR058W, strain fet3, hits give low values 1.01 | S. cerevisiae deletion strains, locus YMR078C, strain ctf18, hits give low values 0.978 | S. cerevisiae deletion strains, locus YMR125W, strain sto1, hits give low values 1.03 | S. cerevisiae deletion strains, locus YMR129W, hits give low values 1 | S. cerevisiae deletion strains, locus YMR205C, strain PFK2, hits give low values 0.992 | S. cerevisiae deletion strains, locus YMR223W, strain ubp8, hits give low values 0.906 | S. cerevisiae deletion strains, locus YMR231W, strain pep5, hits give low values 0.997 | S. cerevisiae deletion strains, locus YMR263W, strain SAP30, hits give low values 0.962 | S. cerevisiae deletion strains, locus YNL067W, strain RPL9B, hits give low values 0.942 | S. cerevisiae deletion strains, locus YNL071W, strain lat1, hits give low values 1 | S. cerevisiae deletion strains, locus YNL128W, strain TEP1, hits give low values 0.964 | S. cerevisiae deletion strains, locus YNL153C, strain GIM3, hits give low values 0.972 | S. cerevisiae deletion strains, locus YNL209W, strain ssb2, hits give low values 1 | S. cerevisiae deletion strains, locus YNL233W, strain BNI4, hits give low values 0.892 | S. cerevisiae deletion strains, locus YNL248C, strain rpa49, hits give low values 1 | S. cerevisiae deletion strains, locus YNL250W, strain rad50, hits give low values 0.991 | S. cerevisiae deletion strains, locus YNL271C, strain bni1, hits give low values 0.969 | S. cerevisiae deletion strains, locus YNL322C, strain KRE1 (second series), hits give low values 0.983 | S. cerevisiae deletion strains, locus YNL322C, strain KRE1, hits give low values 0.988 | S. cerevisiae deletion strains, locus YNR049C, strain mso1, hits give low values 0.997 | S. cerevisiae deletion strains, locus YNR052C, strain pop2, hits give low values 0.944 | S. cerevisiae deletion strains, locus YOL006C, strain TOP1, hits give low values 0.725 | S. cerevisiae deletion strains, locus YOL012C, strain htz1 1.35 | S. cerevisiae deletion strains, locus YOL147C, strain pex11, hits give low values 0.983 | S. cerevisiae deletion strains, locus YOR001W, strain rrp6, hits give low values 0.985 | S. cerevisiae deletion strains, locus YOR061W, strain CKA2, hits give low values 0.997 | S. cerevisiae deletion strains, locus YOR069W, strain VPS5, hits give low values 1.01 | S. cerevisiae deletion strains, locus YOR070C, strain gyp1, hits give low values 0.991 | S. cerevisiae deletion strains, locus YOR080W, strain dia2, hits give low values 1.01 | S. cerevisiae deletion strains, locus YOR083W, strain WHI5, hits give low values 0.989 | S. cerevisiae deletion strains, locus YOR106W, strain vam3, hits give low values 1 | S. cerevisiae deletion strains, locus YOR136W, strain idh2, hits give low values 0.972 | S. cerevisiae deletion strains, locus YOR144C, strain elg1, hits give low values 0.976 | S. cerevisiae deletion strains, locus YOR265W, strain rbl2, hits give low values 0.993 | S. cerevisiae deletion strains, locus YOR270C, strain vph1, hits give low values 0.987 | S. cerevisiae deletion strains, locus YOR290C, strain snf2, hits give low values 0.972 | S. cerevisiae deletion strains, locus YOR316C, strain cot1, hits give low values 1 | S. cerevisiae deletion strains, locus YPL051W, strain arl3, hits give low values 1.03 | S. cerevisiae deletion strains, locus YPL055C, strain LGE1, hits give low values 0.844 | S. cerevisiae deletion strains, locus YPL078C, strain atp4, hits give low values 1 | S. cerevisiae deletion strains, locus YPL106C, strain sse1, hits give low values 1.05 | S. cerevisiae deletion strains, locus YPL240C, strain hsp82, hits give low values 1 | S. cerevisiae deletion strains, locus YPR119W, strain clb2, hits give low values 0.983 | S. cerevisiae deletion strains, locus YPR141C, strain kar3, hits give low values 1.01 | S. cerevisiae deletion strains, locus YPR163C, strain tif3, hits give low values 0.996 | S. cerevisiae deletion strains, locus YPR167C, strain met16, hits give low values 0.993 | S. cerevisiae deletion strains, strain wtn01, hits give low values 0.915 | S. cerevisiae strains, strain wild type, hits give low values 0.982
